# About 83,000 compounds went through this panel and 20% of them were active in at least one assay; those are over-represented in the sample as a whole.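 A percent growth of 40 corresponds to 60% growth inhibition; 0 means no net growth; -100 means all cells died. Active threshold: below 10.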 A number with no mark means an inactive call. Active and inactive are the calls of the source.
# Test system: TK-10 renal
# Test: NCI-60 one-dose screen, 48 h (100 = growth as untreated, 0 = no growth, -100 = all killed)
# Conditions: 10 µM unless noted
row,SMILES,growth
1,CCN1CCN(c2cc(C(=O)Nc3nc(-c4cc(OC)c(OC)c(OC)c4)cs3)cc(C(F)(F)F)c2)CC1,82.4%
2,CN1CCN(c2ccc(C(=O)Nc3cccc(C#Cc4cccc5[nH]nc(N)c45)c3)cc2C(F)(F)F)CC1,-30.2% (active)
3,CN1CCN(c2ccc(NC(=O)c3cncnc3Nc3ccc(OCc4ccccn4)c(Cl)c3)cc2)CC1,92.4%
4,c1ccc(CNc2c3ccccc3nc3ccccc23)cc1,48.7%
5,C/C(=N\NC(=O)c1ccccc1O)c1cccc(/C(C)=N/NC(=O)c2ccccc2O)n1,41%
6,N#Cc1c(NC(=O)c2ccccc2)sc2c1CCC(=O)C2,39.5%
7,CCO/C=N/C1=C(C#N)C(c2ccc(OC)cc2)c2sc3c(F)cccc3c2O1 (stereo not drawn),51.8%
8,O=C(CI)NC1Oc2ccccc2-c2oc(=O)c(-c3ccccc3)cc21 (stereo not drawn),-73.5% (active)
9,Brc1ccc2[nH]cc(-c3nonc3-c3c[nH]c4ccccc34)c2c1,41.7%
10,Fc1ccc2[nH]cc(-c3nonc3-c3c[nH]c4ccc(Br)cc34)c2c1,41.5%
11,N#CC1C=CN(CC(N)=O)c2ccc3cccnc3c21 (stereo not drawn),115%
12,CCOC(=O)CSc1ncnc2c1c(-c1ccccc1)c(-c1ccccc1)n2-c1ccc(C)cc1,78.5%
13,O=C(Cn1c2c(c3ccccc31)CCCC2)Nc1ccc(-c2nc3ccccc3s2)cc1,98.9%
14,CC(C)=CCC[C@](C)(O)[C@H]1CC[C@]2(C)[C@@H]1CC[C@@H]1[C@@]3(C)Cc4nccnc4C(C)(C)[C@@H]3CC[C@]12C,94.9%
15,COc1cc2oc(-c3cccc(NC(=O)c4cccc(Br)c4)c3)cc(=O)c2c(OC)c1OC,65.5%
16,O=C(Nc1nc2ccc(F)cc2s1)c1cccnc1Nc1ccc(Cl)cc1,27.4%
17,Nc1c(C(=O)Nc2ccncc2)sc2nc3c(cc12)CCCCCC3,90.2%
18,CC1(C)c2[nH]c3ccccc3c2C[C@]2(C)[C@H]3CC=C4[C@@H]5C[C@@](C)(C(N)=O)CC[C@]5(C)CC[C@@]4(C)[C@]3(C)CC[C@@H]12,84.2%

# Reference: PubChem BioAssay (NCI)
